Consider 17 molecules from PubChem BioAssay (NCATS).

Test [1] in a line: qHTS drug screen for cell cycle checkpoint inhibitors in PARPi-resistant BRCA-mutant ovarian cancer cell lines. (AID 1963452; calls by dose curve; further: potency means the concentration at half of the fitted maximal effect). To be noted: PEO1/OlaR viability, CellTiter-Glo luminescence, 96 h; for Z-AUC: stronger effect = lower value. The essentials:
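PEO1, PEO4 and PEO1/OlaR ovarian cancer cells, 600 per well, exposed 96 h at 37C to a dilution series. Viability read by CellTiter-Glo luminescence, normalized to DMSO and empty wells; activity summarized as Z-AUC.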

The nature of test [2]: qHTS profiling for inhibitors of Plasmodium falciparum proliferation (AID 504749). Further: potency means the concentration at half of the fitted maximal effect.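 On activity, negative = inhibition: 0% = DMSO vehicle and full inhibition = artemisinin control.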 On all read-outs here: nearly all actives have a fitted effect of over 60% in size. Conditions: P. falciparum in erythrocytes, SYBR Green DNA, 72 h; for activity, negative = inhibition: at 28.7 µM (top of the series). In outline:
(§1)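 P. falciparum-infected erythrocytes (0.3% parasitemia, 2.5% hematocrit) incubated with compound 72 h at 37 C, 5% CO2. Parasite DNA detected by SYBR Green after lysis, overnight at room temperature; normalised to 0.29 uM artemisinin and DMSO.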

The subject of a further test is 3D7. The test is described as above. To be noted: P. falciparum in erythrocytes, SYBR Green DNA, 72 h; series mostly up to 28.7 µM. In outline: as §1
Test [3] in a line: Quantitative High-Throughput drug screen in 47 multiple myeloma cell lines against the NCATS MIPE library collection: U266_ATCC cell viability assay (AID 1919864). Further: nearly all actives have a fitted effect of over 35% in size. To be noted: U266 myeloma viability, CellTiter-Glo ATP luminescence, 48 h; series mostly up to 45.8 µM. In outline: (§2)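 500 cells/well per myeloma line exposed to pinned MIPE 4.0 compounds for 48 h at 37 °C, 5% CO2. Viability read as ATP by CellTiter-Glo luminescence, normalised to DMSO-only (100%) and media-only (0%) wells.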
(In general: Cellular ATP, detected with luciferase, serves as a proxy for viable cell number.)

Test [4] is described as follows: Quantitative High-Throughput drug screen in 47 multiple myeloma cell lines against the NCATS MIPE library collection: PE2_PLB cell viability assay (AID 1919869). Further: nearly all actives have a fitted effect of over 35% in size. Further: potency means the concentration at half of the fitted maximal effect. To be noted: PE2_PLB myeloma cells viability, ATP luminescence, 48 h; series mostly up to 45.8 µM. In outline: as §2
A short description of test [5]: Quantitative High-Throughput drug screen in 47 multiple myeloma cell lines against the NCATS MIPE library collection: RPMI8226_ATCC cell viability assay (AID 1919871). Further: nearly all actives have a fitted effect of over 30% in size. To be noted: RPMI8226 myeloma viability, CellTiter-Glo ATP luminescence, 48 h; series mostly up to 45.8 µM. The essentials:
as §2

A short description of test [6]: Quantitative High-Throughput drug screen in 47 multiple myeloma cell lines against the NCATS MIPE library collection: OPM2_DSMZ cell viability assay (AID 1919872). Further: nearly all actives have a fitted effect of over 30% in size. Conditions: OPM2 myeloma viability, CellTiter-Glo ATP luminescence, 48 h; series mostly up to 45.8 µM. In outline:
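Viability readout: CellTiter-Glo luminescence following 5 min room-temperature incubation with reagent. Prior exposure: 48 h, 37C, humidified 5% CO2, 500 cells per well.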

Test [7] in a line: Quantitative High-Throughput drug screen in 47 multiple myeloma cell lines against the NCATS MIPE library collection: KMS11_JCRBsus cell viability assay (AID 1919873). Further: nearly all actives have a fitted effect of over 50% in size. Conditions: KMS11 myeloma viability, CellTiter-Glo ATP luminescence, 48 h; series mostly up to 45.8 µM. The essentials:
as §2

Test [8] in a line: Quantitative High-Throughput drug screen in 47 multiple myeloma cell lines against the NCATS MIPE library collection: KMS28BM_JCRB cell viability assay (AID 1919874). Further: nearly all actives have a fitted effect of over 35% in size. To be noted: CellTiter-Glo ATP, 48 h; series mostly up to 45.8 µM. In outline:
as §2

A short description of test [9]: qHTS for identification of novel therapeutic agents for treatment of microphthalmiaassociated transcription factor (MiT) renal cell carcinoma (RCC) (AID 1963991).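 Further: curves scaled with 100% = DMSO viability and 0% = empty wells.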 To be noted: CellTiter-Glo, 48 h, stronger effect = lower value. The essentials:
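UOK109/UOK124/UOK145 (TFE3 fusions, three partners); 500 cells/well; MIPE v4.0, 1912 cpds, 11 conc.; 48 h, 37 C; CellTiter-Glo, 15 min RT; lum. Norm.: DMSO 100%, empty 0%.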
For orientation: Quantitative high-throughput screening tests each substance at several concentrations.

The test system of a further test is 7G8. Nature of the test: qHTS profiling for inhibitors of Plasmodium falciparum proliferation (AID 504749). Further: nearly all actives have a fitted effect of over 60% in size. Further: potency means the concentration at half of the fitted maximal effect.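 On activity, negative = inhibition: 0% = DMSO vehicle and full inhibition = artemisinin control.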 Conditions: P. falciparum in erythrocytes, SYBR Green DNA, 72 h; series mostly up to 28.7 µM. The essentials: as §1
Test [10] can be described thus: KB-8-5-11 P-gp reporter qHTS against the NCATS DSHEA and TCM libraries (AID 1919977). Further: 0% is about no effect. To be noted: KB-8-5-11 cells; series mostly up to 26.1 µM. In outline: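 P-gp-overexpressing KB-8-5-11 cells were screened in colchicine-free medium at 500 cells/well, as a titration series. Cells were exposed for 72 h at 37C. Viability was read by CellTiter-Glo luminescence after 30 min at room temperature.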

The nature of test [11]: Quantitative High-Throughput drug screen in 47 multiple myeloma cell lines against the NCATS MIPE library collection: VP6_DJ cell viability assay (AID 1919867). Further: nearly all actives have a fitted effect of over 40% in size. To be noted: ATP luminescence, 48 h; series mostly up to 45.8 µM. The essentials: as §2
Test [12] can be described thus: Quantitative High-Throughput drug screen in 47 multiple myeloma cell lines against the NCATS MIPE library collection: PCM6_Riken cell viability assay (AID 1919870). Further: nearly all actives have a fitted effect of over 30% in size. Conditions: CellTiter-Glo ATP, 48 h; series mostly up to 45.8 µM. The essentials:
as §2

Where [13] appears, read: measured here: PEO1 parental Z-AUC.
The mark [14] stands for this setting: TFE3-RCC UOK109 viability, measured here: UOK109 Z-AUC.
Setting [15] is: TFE3-RCC viability, measured here: UOK124 Z-AUC.
The mark [16] stands for this setting: TFE3-RCC viability, measured here: UOK145 Z-AUC.

Inconclusive results are not listed. Calls of active or inactive are those of the source. Unless noted, the call rests on the fitted dose curve; in most records, active means well fitted curve in the direction sought with a large enough effect; inconclusive means small, poorly fitted or top-dose-only effect, or another doubt; inactive means no such curve, though single readings can be large; an effect the other way counts as inactive or inconclusive.

On to `CC(C)[C@]12O[C@H]1[C@@H]1O[C@]13[C@]1(O[C@H]1C[C@H]1C4=C(CC[C@@]13C)C(=O)OC4)[C@@H]2O`, for which the values for the Z-AUC in test [1], in test [1] (setting [13]) and in [1] (measured here: PEO4 Z-AUC) were -2.76 (inactive), -2.59 and -3.67, respectively.

Take `CC[N+]1(CCOC(=O)C(O)(c2ccccc2)c2ccccc2)CCCCC1`: the activity, negative = inhibition is -23.7% (inactive) in test [2] (parasite line A) and -20.1% (inactive) in test [2] (parasite line B). In addition, in the test with 3D7, the Potency result was “inactive”.

As to `COC(=O)[C@@H](N)CCCN=C(N)N[N+](=O)[O-]`, the Potency entry in [3], in [4], in test [5], in test [6], in test [7] and in test [8] was “inactive” each time. Also, the Potency entry in the test with 3D7 and in the test on 7G8 was “inactive” throughout. For the same molecule, the Z-AUC was -0.673 (inactive) in test [1], -0.429 in test [1] (setting [13]) and -0.589 in test [1] (measured here: PEO4 Z-AUC). Besides, the results for the z-score in test [9] (setting [14]), in test [9] (setting [15]) and in [9] (setting [16]) were 0.59, 0.788 and 2.13, respectively. For the same molecule, the activity, negative = inhibition in test [2] (parasite line A) was 8.8% (inactive); in test [2] (parasite line B), 10.5% (inactive).

Consider `CC1=C(C/C=C(\C)CCC[C@H](C)CCC[C@H](C)CCCC(C)C)C(=O)c2ccccc2C1=O`, for which the molecule was called inactive in [10].

For `C[C@](O)(COc1ccc(C#N)cc1)C(=O)Nc1ccc(C#N)c(C(F)(F)F)c1`, the Potency entry in test [3] and in test [6] was “inactive” each time. Besides, the Potency in test [4] was 18.7 µM (active). The Z-AUC was 0.66 (inactive) in [1], 0.716 in [1] (setting [13]) and 0.592 in [1] (measured here: PEO4 Z-AUC).

For `CCCCCCCCCC(CC)c1ccc(S(=O)(=O)O)cc1` (configuration not stated), the activity, negative = inhibition is 4.98% (inactive) in test [2] (parasite line A) and 0.132% (inactive) in [2] (parasite line B). Besides, the Potency result in the test on 3D7 and in the test on 7G8 was “inactive” each time.

Regarding `CN1C2CCC1CC(OC(=O)c1cc(Cl)cc(Cl)c1)C2` (configuration not stated), the figures for the activity, negative = inhibition in [2] (parasite line A) and in [2] (parasite line B) were -1.17% (inactive) and 5.18% (inactive), respectively. Besides, the Potency entry with 3D7 is “inactive”. In addition, the Potency in the test with 7G8 is 6.31 µM (active).

As for `NC(=O)CN1CC(O)CC1=O` (configuration not stated), the activity, negative = inhibition in [2] (parasite line A) is 3.26% (inactive); in test [2] (parasite line B), 7.69% (inactive). The Potency result with 3D7 and in the test with 7G8 was “inactive” each time.

Regarding `C=CCN1CC[C@]23CCCCC2[C@H]1Cc1ccc(O)cc13` (some centres not stated), the values for the activity, negative = inhibition in test [2] (parasite line A) and in test [2] (parasite line B) were 18.6% (inactive) and 4.44% (inactive), respectively. In the test with 3D7, the Potency entry is “inactive”. The Potency in the test with 7G8 is 11.2 µM (active).

For `CC(=Cc1csc(C)n1)[C@@H]1C[C@H]2O[C@]2(C)CCC[C@H](C)[C@@H](O)[C@@H](C)C(=O)C(C)(C)[C@@H](O)CC(=O)O1`, the Potency result in [11], in [4], in [12], in test [5], in test [6] and in test [7] was “inactive” throughout. For the same molecule, the Potency entry in [8] is “inactive”.

On to `CN[C@@H]1C[C@@H](c2ccc(Cl)c(Cl)c2)c2ccccc21`, for which the Potency entry in the test on 3D7 was “inactive”. Besides, the Potency in the test with 7G8 was 10 µM (active).

On to `CCCCCCCCCCCCCCCC[N+](C)(C)C`, for which the Potency in [2] (parasite line A) is 11.2 µM (active); in the test with 3D7, 8.91 µM (active); in the test on 7G8, 11.2 µM (active).

In the case of `CC(=O)[O][Hg][c]1ccccc1`, the Potency in test [2] (parasite line A) is 3.98 µM (active); in test [2] (parasite line B) it was 6.31 µM (active); with 3D7, 12.6 µM (active); with 7G8 it was 1 µM (active).

For `C/C=C(/C)C(=O)O[C@H]1C(C)=C2[C@H]([C@@H]1OC(=O)CCCCCCC)[C@@](C)(OC(C)=O)C[C@H](OC(=O)CCC)[C@@]1(O)[C@H]2OC(=O)[C@@]1(C)O`, the Potency in test [1] was 9.8 nM (active). Also, the Z-AUC in [1] (setting [13]) was -2.42; in test [1] (measured here: PEO4 Z-AUC), -2.66.

On to `Cc1cc(O)ccc1Cl`, for which the activity, negative = inhibition in test [2] (parasite line A) is 4.69% (inactive); in [2] (parasite line B) it was -0.29% (inactive). Further, in the test with 3D7, the Potency result is “inactive”.

With `Cc1ccc(Cl)c(O)c1`, the activity, negative = inhibition is 9.64% (inactive) in test [2] (parasite line A) and 15% (inactive) in test [2] (parasite line B). Moreover, the Potency entry in the test on 3D7 and with 7G8 was “inactive” each time.

In the case of `C[C@]12CC[C@@H]3[C@@H](CCC4=CC(=O)CC[C@@H]43)[C@@H]1CC[C@@H]2OC(=O)CCc1ccccc1`, the Potency entry in [3], in [4], in test [6], in test [7] and in test [8] was “inactive” each time. Also, the Z-AUC in test [1] is -0.102 (inactive); in test [1] (setting [13]) it was -0.728; in test [1] (measured here: PEO4 Z-AUC) it was -0.686. For the same molecule, the results for the z-score in test [9] (setting [14]), in test [9] (setting [15]) and in [9] (setting [16]) were 0.952, 0.605 and -2.12, respectively.
